Source: PubChem
In the library only some 3% were active in any assay of this set; here they are far more common.
HEK293 viab: counter-screen for SNCA expression inhibitors: cell viability | hit rate 0.12% among 150,000 | HEK-293-SNCA-luc viability, GF-AFC fluorescence, 24 h | Potency, µM (doses to about 57.1 µM), without a hit: at the highest dose activity change, negative = cytotoxicity, actives largely listed as cytotoxic;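 note: potency is the fitted concentration of half-maximal effect; 0% = DMSO-treated cells and -100% = medium-only wells without cells; nearly all actives have a fitted effect of over 30% in size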
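HEK-293-SNCA-luc cells (1500/well) plated 24 h, then exposed 24 h to a dilution series; GF-AFC added 30 min at 37C, fluorescence 405/540 nm; normalised to medium-only and DMSO wells, Hill fit.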
SNCA expr inhib: inhibitors of alpha-synuclein (SNCA) gene expression; HEK-293 SNCA-luciferase knock-in, luminescence, 24 h; Potency, µM (top dose mostly 57.2 µM), for inactives: top-dose activity change, negative = inhibition, usual class: inhibitors; hit rate 0.17% among 140,000; AID 1671194;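 note: potency is the fitted concentration of half-maximal effect; plate controls were DMSO cells for no effect and cell-free wells for full effect; nearly all actives have a fitted effect of over 45% in size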
KDM5B inhibitor: blocks human KDM5B histone demethylase activity; Q9UGL1; KDM5B demethylase, FDH-coupled NADH fluorescence (FDH is formaldehyde dehydrogenase); Potency, µM (doses to about 57.7 µM), usual class: inhibitors; hit rate 2.6% among 220,000; AID 1347165; note: potency is the fitted concentration of half-maximal effect; 0% is about no effect; nearly all actives have a fitted effect of over 70% in size
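qHTS format, multiple compound concentrations. Buffer 50 mM HEPES pH 7.5/0.01% Tween-20; 200 nM KDM5BΔAP final; 10 min compound preincubation; substrate-mix levels 12.5 µM peptide, 25 µM α-KG, 0.25 mM NAD⁺; 30 min RT; ΔRFU.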
IP6K1 inh: IP6K1 kinase inhibition; Q92551; IP6K1 kinase, ADP-Glo luminescence, 2 h; stronger effect = lower value; activity change, % (series mostly up to about 58 µM); hit rate 0.81% among 140,000; in the data active = activity change below about -25%; note: % is set by controls: 0 for no effect and ±100 for the full control effect
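ADP-Glo luminescence measures ADP made by human IP6K1 during a 2 h RT reaction with ATP/IP6 (mix at 1.3 mM/130 uM); top library doses 57.5 and 19.1 uM final.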
IP6K1 inh cnf: human IP6K1 inhibition, confirmatory. recombinant IP6K1 kinase, ADP-Glo luminescence, 2 h. hit rate 13% among 1,200. Potency, µM (doses to about 49 µM), without a hit: top-dose activity change, negative = inhibition, usual class: inhibitors. shares compounds with IP6K1 inh. AID 1645852; note: potency is the fitted concentration of half-maximal effect; % is set by controls: 0 for no effect and ±100 for the full control effect; nearly all actives have a fitted effect of over 65% in size
* = called active by the depositor; i = inactive; ? = inconclusive; . = not tested or not shown; ! = repeats disagree; [ ] = dose if it differs, or a comment. Unless noted, calls come from the whole dose curve; as a rule, active = well fitted curve in the direction sought with a large enough effect; inconclusive = small, poorly fitted or top-dose-only effect, or another doubt; inactive = no such curve, though single readings can be large; an effect the other way counts as inactive or inconclusive.

SMILES	HEK293 viab	SNCA expr inhib	KDM5B inhibitor	IP6K1 inh	others
O=C1Nc2ccccc2C12CCN(Cc1cccc3ccccc13)CC2	-16%	-7%	i	-47*	IP6K1 inh cnf=?
OC[C@H]1C[C@@H](NC2CCOCC2)[C@H](O)[C@@H]1O	0%[87.6 µM]	-20%[87.6 µM]	i	-10
COc1ccccc1-c1cc([C@H]2CN3CC[C@H]2C[C@@H]3CNC(=O)N2CCOCC2)n(C)n1	4%[87.6 µM]	20%[87.6 µM]	i	17
CCOC(=O)[C@H]1CN(C(=O)Nc2ccc3c(c2)OCO3)[C@]2(C)C(=O)N(CC3CC3)c3ccccc3[C@H]12	-3%[23.9 µM]	34%[25.6 µM]	.	7
CCOC(=O)CC(SP(=S)(OC)OC)C(=O)OCC (stereo not given)	-5%[23.9 µM]	2%[25.6 µM]	.	-70*!	IP6K1 inh cnf=18µM*
COc1ccccc1-c1cc([C@H]2CN3CC[C@H]2C[C@@H]3COC(=O)NC2CCCCC2)nc(C)n1	-12%	?	28µM*	9
CCOC(=O)[C@H]1CN(C(=O)c2cc3ccccc3s2)[C@]2(C)C(=O)N(CC3CC3)c3ccccc3[C@H]12	-26%[23.9 µM]	?	.	-3
CC(=O)Nc1ccc(S(=O)(=O)NC[C@H]2C[C@@H]3CCN2C[C@@H]3c2cc(-c3ccc(N(C)C)cc3)nc(C)n2)cc1	-12%	-21%	20µM*	8
OCC1CN(C2CCC2)CC12CCN(Cc1cccnc1)CC2 (stereo not given)	-2%[12.5 µM]	1%	?	11
CC[C@H]1CN2CC[C@H]1C[C@@H]2CNC(=S)Nc1ccc(N(C)C)cc1	-10%[87.6 µM]	32%[87.6 µM]	i	-33*	IP6K1 inh cnf=-11%
Cc1ccccc1-c1ccc2n(c1=O)C[C@H]1C[C@@H]2CN(C(=O)Nc2ccc(Cl)cc2)C1	-7%[87.6 µM]	-25%[87.6 µM]	32µM*	-4
COc1ccc(OC)c(-c2cnc3[nH]cc(CC(=O)N4CCN(C)CC4)c3c2)c1	0%[87.6 µM]	-14%[87.6 µM]	i	-7
O=C(Nc1ccc(Br)cc1)c1cc(Br)cc(Br)c1O	-30%[23.9 µM]	34%[25.6 µM]	.	-40*	IP6K1 inh cnf=23µM*
CCn1cc(CN2CCN(C(=O)Cc3c(C)noc3C)CC2)ccc1=O	-5%	45%	11µM*	3
Cc1nc(-c2ccc(N(C)C)cc2)cc([C@H]2CN3CC[C@H]2C[C@@H]3CNC(=O)C2CC2)n1	-21%[87.6 µM]	-40%[87.6 µM]	?	3
O=C(NCc1ccc(F)cc1)[C@H]1CN2CCC1C[C@@H]2Cn1cc(CO)nn1 (stereo not given in full)	14%[87.6 µM]	9%[87.6 µM]	i	29
O=C(O)C(=O)N1C[C@@H]2C[C@H](C1)c1ccc(NS(=O)(=O)c3ccccc3)c(=O)n1C2	2%[87.6 µM]	6%[87.6 µM]	?	13
O=C(c1ccccc1)N1C[C@@H]2C[C@H](C1)c1ccc(C3CCCCC3)c(=O)n1C2	-27%[87.6 µM]	-5%[87.6 µM]	40µM*	10
C#C[C@H]1CN2CC[C@H]1C[C@@H]2COC(=O)NCCC	-15%[87.6 µM]	-12%[87.6 µM]	?	-20
COc1ccc([C@@H]2CN(c3nccc(C)n3)[C@@H]3C4CCN(CC4)[C@@H]32)cc1	-10%	?	14µM*	17
CCN1CCN(C(=O)Cc2ccc(Nc3ncc(F)c(Nc4ccc(C(=O)Nc5ccccc5Cl)cc4)n3)cc2)CC1	24µM*!	32%	.	-33*	IP6K1 inh cnf=?
Cc1ccccc1-c1ccc2n(c1=O)C[C@H]1C[C@@H]2CN(C(=O)NC(C)C)C1	3%[87.6 µM]	-20%[87.6 µM]	35µM*	1
CCNC(=O)NC[C@H]1C[C@@H]2CCN1C[C@@H]2c1cc(-c2ccc(OC)c(OC)c2)nn1C	1%[87.6 µM]	?	i	6
Cc1ccc(CN2C[C@@H]3C(C(N)=O)=NO[C@@H]3C2)nc1	3%[87.6 µM]	-27%[87.6 µM]	?	0
CCC(CC)c1cc([C@H]2CN3CC[C@H]2C[C@@H]3CNC(=O)COc2ccccc2)nc(-c2ccncc2)n1	?	?	25µM*	13
CC(C)Cc1nc2cccnc2n1C1CCNCC1	4%	-7%	i	-33*	IP6K1 inh cnf=12%
Cc1nc(-c2ccccc2Br)cc([C@H]2CN3CC[C@H]2C[C@@H]3CNC(=O)c2ccc(C(C)(C)C)cc2)n1	?	?	i	-3
COc1cc2c(cc1OCC1CC1)NC(=O)C21CCN(c2nc(C)cnc2C)CC1	-14%[87.6 µM]	4%[87.6 µM]	i	-32*	IP6K1 inh cnf=-19%
